Records with an inconclusive call do not appear. Values without a mark were called inactive. Activity calls are given as the source filed them. Calls come from the whole dose curve; as a rule, active = well fitted inhibition curve with a large enough effect; inconclusive = small, poorly fitted or top-dose-only effect; inactive = flat fitted curve, though single readings scatter.
Tests used:
Test in all cases: Cytotoxic Profiling of Annotated Libraries Using Quantitative High-Throughput Screening (AID 1296008); note: nearly all actives have a fitted effect of over 60% in size
Settings in all cases: Five cell lines viability, CellTiter-Glo ATP luminescence, 48-72 h; max response: stronger effect = lower value
[1] = tested on: CRL-7250
How it was run: (§1)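 Compounds were pin-transferred onto cells and incubated 48 or 72 hr at 37 degree Celsius, 95% humidity. CellTiter-Glo was added, plates sat 10 min at room temperature, then ATP-coupled luminescence was imaged as the viability read-out.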

[2] = tested on: HEK293
How it was run: as §1

[3] = tested on: HaCat
How it was run: as §1

[4] = tested on: KB-3-1
How it was run: as §1

[5] = tested on: NIH3T3
How it was run: as §1
% is set by controls: 0 for no effect and ±100 for the full control effect; potency is the fitted concentration of half-maximal effect.

SMILES | max response [1] | max response [2] | max response [3] | max response [4] | outcome [5] | outcome [4] | outcome [1] | Potency [2]
Cc1ccc2nc(NC(=O)CSc3nc4c(c(=O)n3-c3ccc(F)cc3)SCC4)sc2c1 | -14.2% | -0.604% | 1.13% | 9.39% | inactive |  |  | 
CC1=C2C3OC(=O)C(C)C3(O)CCC2(C)CCC1 (stereo not given) | 4.24% | 2.89% | 0.93% | 2.02% | inactive |  |  | 
C=CC(C)(CCC=C(C)C)O[C@@H]1O[C@H](CO)[C@@H](O)[C@H](O)[C@H]1O (stereo not given in full) | -23.7% | -6.28% | -2.03% | 6.36% | inactive |  |  | 
COC(=O)C1=CO[C@@H](O[C@@H]2O[C@H](CO)[C@@H](O)[C@H](O)[C@H]2O)[C@@H]2[C@@H](C)[C@@H](OC(=O)/C=C/c3ccccc3)[C@@H](O)[C@H]12 | -5.94% | -9.01% | -9.9% |  | inactive | inactive |  | 
C[C@H]1/C=C/C=C/C=C/C=C/C=C/[C@@H](O)[C@H](C(=O)O)[C@H](O)C[C@H](O)CCC[C@H](O)C[C@H](O)C[C@H](O)[C@@H](C)C(=O)O[C@@H]1C |  | 1.51% | 2.29% | 7.54% | inactive |  | inactive | 
CCCCCOC(=O)Nc1nc(=O)n(C2O[C@H](C)[C@@H](O)[C@H]2O)cc1F (stereo not given in full) |  | -11.1% | -6.73% |  | inactive | inactive | inactive | 
CC(C)[C@@](O)(c1ccc2cc(OC(F)F)c(OC(F)F)cc2c1)c1cn[nH]n1 | -0.82% | -10.2% | -0.148% | 5.26% | inactive |  |  | 
O=C(Nc1cc(-c2ccccc2)nn1-c1ccccc1F)c1ccc([N+](=O)[O-])cc1 | -9.65% |  | 2.32% | -2.53% | inactive |  |  | 23.1 µM (active)
CCOC(=O)c1ccc(NC2CCCCC2)c(N)c1 |  | -10.7% | -10.7% | -6.34% | inactive |  | inactive | 
CC1(C)CCCC2(C)c3c4c(c(=O)oc(=O)c3=CCC12)=CCC1C(C)(C)CCCC41C (stereo not given) | -2.61% | 2.74% | 0.0105% |  | inactive | inactive |  | 
O=C(O)CCc1cc2ccoc2cc1O[C@@H]1O[C@H](CO)[C@@H](O)[C@H](O)[C@H]1O |  | 1.52% | 0.684% |  | inactive | inactive | inactive | 
CC(C/C=C/C(C)(C)O)C1CCC(C)(O)C(O)C1 (stereo not given) |  | 2.47% | 0.0762% |  | inactive | inactive | inactive | 
COC(=O)[C@H](O)[C@H]1C(C)(C)[C@H](OC(C)=O)[C@@]2(O)C(=O)[C@]1(C)C1CC[C@]3(C)C(CC(=O)O[C@H]3c3ccoc3)[C@]13O[C@@H]32 (stereo not given in full) |  | -3.86% | 4.44% | -6.4% | inactive |  | inactive | 
C=CCC1=C[C@]2(OC)[C@H](C)[C@@H](c3ccc(OC)c(OC)c3)O[C@]2(OC)CC1=O | 4.13% | -10.4% | -0.368% |  | inactive | inactive |  | 
C[C@@]1(O)[C@H](O)[C@@H](CO)O[C@H]1n1cnc2c(=O)[nH]c(N)nc21 | 0.111% | 0.681% | -4.96% |  | inactive | inactive |  | 
Cc1ncc(Cl)cc1NCc1ccc(C(=O)NC(CC2CCCC2)C(=O)NC2CC2)s1 (stereo not given) |  | -15.8% | -11.9% | -1.73% | inactive |  | inactive | 
C/C=C/C=C/C=C/C(=O)O[C@@H]1C=C(CO)[C@](O)(CO)[C@@]2(C)CCCC(C)(C)[C@H]12 | -5.67% |  | -1.12% |  | inactive | inactive |  | 12.8 µM (active)
COc1cc(C(C)=O)ccc1O[C@@H]1O[C@H](CO[C@@H]2OC[C@@H](O)[C@H](O)[C@H]2O)[C@@H](O)[C@H](O)[C@H]1O | 0.428% | -0.597% | -2.37% | 7.17% | inactive |  |  | 
Cc1ccccc1N1CCN(S(=O)(=O)C[C@]23CC[C@H](C[C@@H]2NC(=O)[C@@H](N)CCS(C)(=O)=O)C3(C)C)CC1 | 1.21% | 4.97% | 0.627% | 5.94% | inactive |  |  | 
COc1cc(Nc2nc3c(s2)CCCC3c2ccccc2)ccc1-n1cnc(C)c1 (stereo not given) |  | 3.81% | -4.18% | -3.56% | inactive |  | inactive | 

From PubChem BioAssay (NCATS)
